# From PubChem BioAssay (EPA / NIEHS)
# Inconclusive results are not listed. Activity calls are given as the source filed them. The calls were made as follows: active = hit-call score of the fitted dose curve at least 0.9, where 1 is the maximum; inconclusive = response in the unintended direction; inactive = score below 0.9.
# What was measured:
# [1] = target: Tyrosine-protein phosphatase non-receptor type 12 (Homo sapiens) (UniProt Q05209); experiment: NVS_ENZ_hPTPN12: NovaScreen (NVS) Enzymatic Assay for human Protein Tyrosine Phosphatase Non-receptor Type 12 (PTPN12) (AID 2283204)
# Summary of the method: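 Single-concentration duplicates (25 uM) preceded singleton concentration-response up to 50 uM for chemicals passing threshold. Cell-free recombinant PTPN12 activity was read 1.33 h after dosing via fluorescence after mobility-shift separation; loss of signal versus DMSO.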
# [2] = target: human Protein Tyrosine Phosphatase Non-receptor Type 2 (PTPN2), PTPN2 (gene 5771) (UniProt P17706); experiment: NVS_ENZ_hPTPN2: NovaScreen (NVS) Enzymatic Assay for human Protein Tyrosine Phosphatase Non-receptor Type 2 (PTPN2) (AID 2283207)
# Method: (§1) NVS_ENZ_hPTPN2 is a biochemical, single-readout assay that uses extracted gene-proteins in a cell-free assay. Measurements were taken 1 hour after chemical dosing in a 384-well plate.NVS_ENZ_hPTPN2 is one of one assay component(s) measured or calculated from the NVS_ENZ_hPTPN2 assay. It is designed to make measurements of enzyme activity, a form of enzyme reporter, as detected with fluorescence intensity signals by Fluorescence and electrophoretic mobility shift technology.Data from the assay component NVS_ENZ_hPTPN2 was analyzed into 1 assay endpoint. This assay endpoint, NVS_ENZ_hPTPN2, was analyzed in the positive analysis fitting direction relative to DMSO as the negative control and baseline of activity. Using a type of enzyme reporter, loss-of-signal activity can be used to understand changes in the enzymatic activity as they relate to the gene PTPN2. Furthermore, this assay endpoint can be referred to as a primary readout, because this assay has produced multiple assay endpoints where this one serves a enzymatic activity function. To generalize the intended target to other relatable targets, this assay endpoint is annotated to the phosphatase intended target family, where the subfamily is non-receptor tyrosine phosphatase.
# Binding assays used specific radioligands (tritiated, iodinated) with non-radioactive competitive displacement ligands in agonist or antagonist protocols (as indicated) and various reference compounds and inhibitors to titrate specific binding to receptors and transporters. Most enzyme assays (CYPs, kinases, phosphatases, proteases, HDACs) used recombinant protein and specific substrates (fluorescence mostly, some colorimetric and radioactive) and inhibitors, followed by a biochemical separation of substrate and product. All assays for the biochemical HTS were initially run in duplicate at a single concentration (10 uM for CYP450 assays and 25 uM for all others). […] Each assay was run with positive and negative controls, and concurrent controls on every plate. The follow-up (secondary) screen tested active chemical-pairs in concentration series, as well as a few additional assays not tested in the primary screen, some selected negative inactives, and several cases re-run in the concentration series for confirmatory purposes.
# [3] = target: Tyrosine-protein phosphatase non-receptor type 14 (Homo sapiens) (UniProt Q15678); experiment: NVS_ENZ_hPTPN14: NovaScreen (NVS) Enzymatic Assay for human Protein Tyrosine Phosphatase Non-receptor Type 14 (PTPN14) (AID 2283206)
# Summary of the method: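 Fluorescent substrate turnover by recombinant human PTPN14 was measured 0.5 h after compound addition, with substrate and product separated by mobility shift. Single-point screening at 25 uM, then concentration-response up to 50 uM for chemicals meeting threshold (e.g., 30% inhibition).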
# [4] = target: human Protein Tyrosine Phosphatase Non-receptor Type 4 (PTPN4), PTPN4 (gene 5775) (UniProt P29074); experiment: NVS_ENZ_hPTPN4: NovaScreen (NVS) Enzymatic Assay for human Protein Tyrosine Phosphatase Non-receptor Type 4 (PTPN4) (AID 2283208)
# Summary of the method: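 Screened in duplicate at 25 uM, with hits then titrated to a top concentration of 50 uM. Recombinant Sf9-derived PTPN4 turnover was read by fluorescence with electrophoretic separation, 1.33 h after compound addition. DMSO served as baseline.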
# [5] = target: human Protein Tyrosine Phosphatase Non-receptor Type 9 (PTPN9), PTPN9 (gene 5780) (UniProt P43378); experiment: NVS_ENZ_hPTPN9: NovaScreen (NVS) Enzymatic Assay for human Protein Tyrosine Phosphatase Non-receptor Type 9 (PTPN9) (AID 2283209)
# Method: as §1, with “NVS_ENZ_hPTPN9” for “NVS_ENZ_hPTPN2”, “gene-proteins from SF9” for “gene-proteins”, “1.33 hours” for “1 hour”, “plate.NVS_ENZ_hPTPN9” for “plate.NVS_ENZ_hPTPN2”, “NVS_ENZ_hPTPN9,” for “NVS_ENZ_hPTPN2,”, “PTPN9.” for “PTPN2.”
# Binding assays used specific radioligands (tritiated, iodinated) with non-radioactive competitive displacement ligands in agonist or antagonist protocols (as indicated) and various reference compounds and inhibitors to titrate specific binding to receptors and transporters. Most enzyme assays (CYPs, kinases, phosphatases, proteases, HDACs) used recombinant protein and specific substrates (fluorescence mostly, some colorimetric and radioactive) and inhibitors, followed by a biochemical separation of substrate and product. All assays for the biochemical HTS were initially run in duplicate at a single concentration (10 uM for CYP450 assays and 25 uM for all others). […]
# [6] = target: human Phosphatase and Tensin Homolog (PTEN), PTEN (gene 5728) (UniProt P60484); experiment: NVS_ENZ_hPTEN: NovaScreen (NVS) Enzymatic Assay for human Phosphatase and Tensin Homolog (PTEN) (AID 2283203)
# Summary of the method: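 Loss of fluorescent product signal after mobility-shift separation reports PTEN activity, recombinant human enzyme, 1 h after compound addition. Single 25 uM duplicate screen, then concentration-response on actives; DMSO baseline.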
# [7] = target: human Protein Tyrosine Phosphatase Non-receptor Type 6 (PTPN6), PTPN6 (gene 5777) (UniProt P29350); experiment: NVS_ENZ_hPTPN6: NovaScreen (NVS) Enzymatic Assay for human Protein Tyrosine Phosphatase Non-receptor Type 6 (PTPN6) (AID 2283210)
# Summary of the method: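 Recombinant human PTPN6 from SF9 cells, enzyme activity followed by fluorescence after mobility-shift separation of substrate and product at 1.33 h. Chemicals first tested at a single 25 uM in duplicate, then confirmed across concentration series; loss of signal relative to DMSO.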
# Chain of human Protein Tyrosine Phosphatase Non-receptor Type 2 (PTPN2), PTPN2 (gene 5771) (P17706 whole entry, looked up): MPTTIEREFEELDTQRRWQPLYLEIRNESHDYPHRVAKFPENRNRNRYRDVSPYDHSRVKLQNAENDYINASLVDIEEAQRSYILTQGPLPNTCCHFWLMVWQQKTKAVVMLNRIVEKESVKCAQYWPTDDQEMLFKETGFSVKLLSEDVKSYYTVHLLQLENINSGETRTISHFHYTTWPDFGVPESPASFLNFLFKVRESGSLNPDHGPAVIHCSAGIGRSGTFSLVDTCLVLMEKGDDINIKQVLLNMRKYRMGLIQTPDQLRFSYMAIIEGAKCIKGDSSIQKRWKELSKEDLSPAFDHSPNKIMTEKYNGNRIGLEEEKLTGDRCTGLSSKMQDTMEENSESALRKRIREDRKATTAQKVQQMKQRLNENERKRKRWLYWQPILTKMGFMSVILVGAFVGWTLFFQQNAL
# Chain of Tyrosine-protein phosphatase non-receptor type 14 (Homo sapiens) (Q15678 whole entry, looked up): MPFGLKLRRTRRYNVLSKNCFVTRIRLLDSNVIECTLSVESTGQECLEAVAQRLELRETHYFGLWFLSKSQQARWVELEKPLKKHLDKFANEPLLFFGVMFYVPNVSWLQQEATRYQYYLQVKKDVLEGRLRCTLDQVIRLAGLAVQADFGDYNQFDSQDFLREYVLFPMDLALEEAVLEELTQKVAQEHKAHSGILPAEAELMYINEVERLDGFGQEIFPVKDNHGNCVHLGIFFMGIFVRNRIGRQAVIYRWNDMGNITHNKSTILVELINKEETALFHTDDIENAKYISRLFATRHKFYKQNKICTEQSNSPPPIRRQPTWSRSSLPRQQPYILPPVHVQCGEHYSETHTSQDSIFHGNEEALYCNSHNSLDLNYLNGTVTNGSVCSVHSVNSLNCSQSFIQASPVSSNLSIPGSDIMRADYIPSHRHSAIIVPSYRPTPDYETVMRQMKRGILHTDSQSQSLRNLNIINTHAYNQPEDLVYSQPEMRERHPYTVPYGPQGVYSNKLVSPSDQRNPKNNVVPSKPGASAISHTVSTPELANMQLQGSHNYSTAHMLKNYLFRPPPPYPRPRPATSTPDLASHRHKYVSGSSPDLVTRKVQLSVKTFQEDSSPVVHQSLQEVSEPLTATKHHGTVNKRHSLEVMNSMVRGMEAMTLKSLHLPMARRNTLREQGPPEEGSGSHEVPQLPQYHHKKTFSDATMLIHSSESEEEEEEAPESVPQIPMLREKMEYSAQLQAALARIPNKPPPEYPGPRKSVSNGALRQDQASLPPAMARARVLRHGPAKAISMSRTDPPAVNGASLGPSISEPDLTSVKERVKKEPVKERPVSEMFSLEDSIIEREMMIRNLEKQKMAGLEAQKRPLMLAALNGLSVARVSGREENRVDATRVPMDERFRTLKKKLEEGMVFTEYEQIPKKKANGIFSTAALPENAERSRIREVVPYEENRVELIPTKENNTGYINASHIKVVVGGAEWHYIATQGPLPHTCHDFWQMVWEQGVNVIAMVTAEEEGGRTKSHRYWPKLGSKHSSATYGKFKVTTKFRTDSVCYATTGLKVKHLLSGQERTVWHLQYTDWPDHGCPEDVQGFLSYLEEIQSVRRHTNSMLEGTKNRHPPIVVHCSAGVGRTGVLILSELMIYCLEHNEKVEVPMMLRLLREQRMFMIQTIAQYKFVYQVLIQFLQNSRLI
# Chain of human Protein Tyrosine Phosphatase Non-receptor Type 4 (PTPN4), PTPN4 (gene 5775) (P29074 whole entry, looked up): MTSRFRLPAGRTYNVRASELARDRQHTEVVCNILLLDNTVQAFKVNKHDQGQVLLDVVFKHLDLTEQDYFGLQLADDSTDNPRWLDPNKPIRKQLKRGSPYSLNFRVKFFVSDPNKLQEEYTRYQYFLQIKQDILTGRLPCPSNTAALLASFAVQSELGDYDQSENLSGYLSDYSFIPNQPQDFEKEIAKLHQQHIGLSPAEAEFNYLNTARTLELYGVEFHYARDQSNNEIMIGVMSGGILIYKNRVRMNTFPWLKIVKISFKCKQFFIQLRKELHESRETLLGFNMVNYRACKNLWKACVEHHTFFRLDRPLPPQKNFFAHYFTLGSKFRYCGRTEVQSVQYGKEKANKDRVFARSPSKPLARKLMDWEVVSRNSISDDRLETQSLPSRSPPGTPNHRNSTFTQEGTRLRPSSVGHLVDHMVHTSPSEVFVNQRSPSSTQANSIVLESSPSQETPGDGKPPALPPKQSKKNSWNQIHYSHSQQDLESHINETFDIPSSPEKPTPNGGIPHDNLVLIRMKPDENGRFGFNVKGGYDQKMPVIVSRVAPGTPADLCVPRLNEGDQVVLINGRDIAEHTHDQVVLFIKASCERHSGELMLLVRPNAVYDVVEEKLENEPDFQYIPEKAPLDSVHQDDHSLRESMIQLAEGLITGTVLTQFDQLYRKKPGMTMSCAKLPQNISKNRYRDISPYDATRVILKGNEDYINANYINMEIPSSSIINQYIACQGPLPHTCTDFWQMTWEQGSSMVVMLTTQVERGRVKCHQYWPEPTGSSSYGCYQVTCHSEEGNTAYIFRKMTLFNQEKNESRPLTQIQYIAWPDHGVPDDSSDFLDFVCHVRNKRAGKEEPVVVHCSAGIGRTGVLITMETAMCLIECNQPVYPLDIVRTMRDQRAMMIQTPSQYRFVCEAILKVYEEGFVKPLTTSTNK
# Chain of Tyrosine-protein phosphatase non-receptor type 12 (Homo sapiens) (Q05209 whole entry, looked up): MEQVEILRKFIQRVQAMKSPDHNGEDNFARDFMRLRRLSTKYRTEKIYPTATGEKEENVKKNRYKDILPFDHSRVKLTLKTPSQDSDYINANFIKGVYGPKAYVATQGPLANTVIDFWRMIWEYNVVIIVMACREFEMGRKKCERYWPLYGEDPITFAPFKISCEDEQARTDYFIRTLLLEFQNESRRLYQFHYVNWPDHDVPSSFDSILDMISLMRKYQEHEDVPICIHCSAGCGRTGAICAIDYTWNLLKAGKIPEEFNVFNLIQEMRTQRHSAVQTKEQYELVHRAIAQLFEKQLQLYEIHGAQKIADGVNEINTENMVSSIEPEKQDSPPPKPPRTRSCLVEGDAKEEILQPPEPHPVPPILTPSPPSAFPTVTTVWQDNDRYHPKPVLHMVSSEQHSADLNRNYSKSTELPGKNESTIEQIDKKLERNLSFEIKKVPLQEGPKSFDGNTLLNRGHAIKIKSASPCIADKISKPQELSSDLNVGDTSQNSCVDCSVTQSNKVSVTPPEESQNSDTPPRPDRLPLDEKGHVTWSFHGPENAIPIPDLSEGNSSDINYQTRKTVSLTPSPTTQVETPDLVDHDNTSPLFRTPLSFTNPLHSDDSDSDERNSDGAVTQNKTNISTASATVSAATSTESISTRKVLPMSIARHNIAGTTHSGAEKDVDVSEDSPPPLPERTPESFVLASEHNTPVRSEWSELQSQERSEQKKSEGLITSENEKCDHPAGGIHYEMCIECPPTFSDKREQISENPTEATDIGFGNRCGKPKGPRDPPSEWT
# Chain of human Protein Tyrosine Phosphatase Non-receptor Type 9 (PTPN9), PTPN9 (gene 5780) (P43378 whole entry, looked up): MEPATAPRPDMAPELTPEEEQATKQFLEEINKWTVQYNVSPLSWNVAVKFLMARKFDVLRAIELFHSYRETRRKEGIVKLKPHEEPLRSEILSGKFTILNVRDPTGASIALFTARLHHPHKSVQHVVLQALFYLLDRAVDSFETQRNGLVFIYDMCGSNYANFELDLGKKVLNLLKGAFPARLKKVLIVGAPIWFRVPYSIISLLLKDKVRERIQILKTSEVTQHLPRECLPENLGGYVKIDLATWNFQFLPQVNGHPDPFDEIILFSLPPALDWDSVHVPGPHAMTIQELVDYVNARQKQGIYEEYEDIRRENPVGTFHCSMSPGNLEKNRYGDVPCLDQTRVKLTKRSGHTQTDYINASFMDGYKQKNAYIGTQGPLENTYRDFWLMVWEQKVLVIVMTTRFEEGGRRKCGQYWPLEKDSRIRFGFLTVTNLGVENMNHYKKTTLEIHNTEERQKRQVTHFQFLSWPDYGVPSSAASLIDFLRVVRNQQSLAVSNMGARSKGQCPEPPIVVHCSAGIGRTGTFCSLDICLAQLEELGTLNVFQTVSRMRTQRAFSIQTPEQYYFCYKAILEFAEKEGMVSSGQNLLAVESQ
# Chain of human Phosphatase and Tensin Homolog (PTEN), PTEN (gene 5728) (P60484 whole entry, looked up): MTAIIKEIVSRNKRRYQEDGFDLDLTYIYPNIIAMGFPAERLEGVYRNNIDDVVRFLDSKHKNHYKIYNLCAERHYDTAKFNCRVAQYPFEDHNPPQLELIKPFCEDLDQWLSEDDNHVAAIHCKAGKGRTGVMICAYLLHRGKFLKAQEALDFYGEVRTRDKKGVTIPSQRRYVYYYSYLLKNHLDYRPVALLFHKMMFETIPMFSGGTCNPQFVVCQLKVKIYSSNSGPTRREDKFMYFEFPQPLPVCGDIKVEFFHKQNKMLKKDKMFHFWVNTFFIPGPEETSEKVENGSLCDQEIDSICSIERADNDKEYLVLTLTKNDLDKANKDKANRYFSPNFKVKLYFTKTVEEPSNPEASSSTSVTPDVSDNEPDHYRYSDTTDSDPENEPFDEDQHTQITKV
# Chain of human Protein Tyrosine Phosphatase Non-receptor Type 6 (PTPN6), PTPN6 (gene 5777) (P29350 whole entry, looked up): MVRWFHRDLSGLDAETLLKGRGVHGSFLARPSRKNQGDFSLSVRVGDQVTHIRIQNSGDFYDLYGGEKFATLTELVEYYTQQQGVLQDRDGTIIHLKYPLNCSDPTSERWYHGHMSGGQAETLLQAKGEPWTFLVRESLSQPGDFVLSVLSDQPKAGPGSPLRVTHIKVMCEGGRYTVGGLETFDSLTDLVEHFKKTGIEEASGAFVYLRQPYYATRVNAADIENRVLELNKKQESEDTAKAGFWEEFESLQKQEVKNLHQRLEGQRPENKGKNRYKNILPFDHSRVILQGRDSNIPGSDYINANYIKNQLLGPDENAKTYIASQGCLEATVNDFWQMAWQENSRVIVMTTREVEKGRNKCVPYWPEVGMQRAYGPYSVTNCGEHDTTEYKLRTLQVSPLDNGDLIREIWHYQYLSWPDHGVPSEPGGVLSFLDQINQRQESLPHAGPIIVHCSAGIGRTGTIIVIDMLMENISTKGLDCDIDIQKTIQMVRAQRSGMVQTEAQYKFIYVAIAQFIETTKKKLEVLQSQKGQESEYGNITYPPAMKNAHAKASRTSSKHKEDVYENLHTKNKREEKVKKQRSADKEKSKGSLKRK
compound,measurement,setting,value
CCCCSP(=O)(SCCCC)SCCCC,outcome,[1],inactive
CCOP(=S)(OCC)Oc1cc(C)nc(C(C)C)n1,outcome,[2],inactive
O=c1ccc(=O)[nH][nH]1,outcome,[3],inactive
CCC(=NOC/C=C/Cl)C1=C(O)CC(C2CCOCC2)CC1=O (stereo unspecified),outcome,[3],inactive
N#CSCSC#N,outcome,[3],inactive
same,outcome,[4],inactive
same,outcome,[5],inactive
CCc1cccc(CC)c1N(COC)C(=O)CCl,outcome,[2],inactive
COc1cc(OC)nc(Sc2cccc(Cl)c2C(=O)O)n1,outcome,[1],inactive
CSC1=N[C@@](C)(c2ccccc2)C(=O)N1Nc1ccccc1,outcome,[3],inactive
C#CC(C)(C)NC(=O)c1cc(Cl)cc(Cl)c1,outcome,[6],inactive
same,outcome,[2],inactive
CCOP(=S)(OCC)OC(Cl)C(Cl)(Cl)Cl (stereo unspecified),outcome,[4],inactive
same,AC50,[5],12.7 µM (active)
CCCCOC(=O)c1ccccc1C(=O)O,outcome,[3],inactive
same,outcome,[7],inactive
